# G9a inh = inhibitors of human histone lysine methyltransferase G9a; Q96KQ7; G9a H3K9 monomethylation, AlphaScreen, 2 h; Potency, µM (titrated, usually from 102 µM), for inactives: at the highest dose activity, negative = inhibition, usual class: inhibitors; 350,000 tested, 8.8% active; AID 504332; also: % is scaled to controls: 0 for no effect and ±100 for the full control effect; nearly all actives have a fitted effect of over 75% in size
#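 G9a (20 nM) preincubated 15 min RT with compounds, then 500 nM biotinylated H3K9 peptide and 20 uM SAM added; 2 h RT reaction. Monomethyl-H3K9 product detected by AlphaScreen with anti-H3K9me1 antibody, streptavidin donor and anti-rabbit IgG acceptor beads.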
# 12-LOX inh = blocks human arachidonate 12S-lipoxygenase. P18054. purified 12hLO, xylenol orange hydroperoxide absorbance. Potency, µM (series often up to 108 µM), inactives show at the top dose activity change, negative = inhibition, actives largely listed as inhibitors. 580,000 tested, 1.1% active. AID 1671190; also: % is scaled to controls: 0 for no effect and ±100 for the full control effect
# Target sequence (P18054 whole entry, looked up): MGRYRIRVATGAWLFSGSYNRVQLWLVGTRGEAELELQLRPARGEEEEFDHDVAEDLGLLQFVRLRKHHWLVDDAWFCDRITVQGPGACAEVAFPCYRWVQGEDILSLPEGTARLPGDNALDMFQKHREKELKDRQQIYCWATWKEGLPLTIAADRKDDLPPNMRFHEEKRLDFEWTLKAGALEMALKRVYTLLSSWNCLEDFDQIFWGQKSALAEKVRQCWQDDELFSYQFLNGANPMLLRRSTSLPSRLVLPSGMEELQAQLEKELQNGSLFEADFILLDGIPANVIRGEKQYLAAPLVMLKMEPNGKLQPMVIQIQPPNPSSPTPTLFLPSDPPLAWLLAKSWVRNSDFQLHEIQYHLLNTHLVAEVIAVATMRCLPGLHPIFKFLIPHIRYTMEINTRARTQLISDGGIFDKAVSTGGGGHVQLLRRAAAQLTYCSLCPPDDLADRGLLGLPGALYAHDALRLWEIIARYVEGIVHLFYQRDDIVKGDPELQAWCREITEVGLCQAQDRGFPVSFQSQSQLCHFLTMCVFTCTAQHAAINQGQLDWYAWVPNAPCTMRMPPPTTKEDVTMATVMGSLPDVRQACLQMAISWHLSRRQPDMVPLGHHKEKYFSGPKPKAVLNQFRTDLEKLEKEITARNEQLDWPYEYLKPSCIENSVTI
#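 Purified human 12hLO (150 nM final) in 25 mM Hepes, 0.01% Triton X-100, pH 7.0 was preincubated 15 min at room temperature with compound. Then 40 uM arachidonic acid was added, 30 min. Hydroperoxide was read by Fe-XO absorbance ratio 573/405 nm.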
# Sfp PPTase inh = inhibitors of Bacillus subtilis Sfp phosphopantetheinyl transferase | Biochemical Sfp PPTase activity, qHTS | Potency, µM, without a hit: largest response in the series, negative = inhibition, most hits filed as inhibitors | 310,000 tested, 3.5% active;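 also: the enzyme is Sfp with the accession as filed and its product quenches rhodamine fluorescence; 0% = enzyme reaction without inhibitor and -100% = no enzyme wells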
#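 After 15 min at room temperature with compound, 15 nM Sfp received 5 uM rhodamine-CoA plus 12.5 uM BHQ-2-ybbR (50 mM Hepes pH 7.6, 10 mM MgCl2). Rate came from the fluorescence difference over 30 min, ex 525/em 598 nm.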
# Glioma ERSR ind = inducers of ER stress response in human glioma cells. U87-MG GRP78 promoter luciferase reporter, 16 h. Potency, µM, inactives show at the highest dose activation, hits mostly activators. 420,000 tested, 0.02% active. AID 602332; also: series mostly up to about 76 µM; % of control where 0% means no effect; nearly all actives have a fitted effect of over 35% in size
#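 Stably transfected U87-MG glioma cells carrying a GRP78-based luciferase sensor; 16 h compound incubation. Luminescence end-point read 10 min after Bright-Glo addition at room temperature.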
# VDR inh = vitamin D3 receptor (human) inhibition | P11473 | VDR-SRC2-3 peptide fluorescence polarization, 2 h | Potency, µM, without a hit: max response, negative = inhibition, hits mostly inhibitors | 400,000 tested, 0.93% active; also: % is scaled to controls: 0 for no effect and ±100 for the full control effect
#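 After 23 nl compound addition and a short centrifugation, plates sat for 2 hours at ambient temperature; polarization of fluorescence then indicated loss of VDR binding to peptide SRC2-3.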
# * = called active by the depositor; ? = inconclusive; . = no result given; [ ] = remark or other dose. Many of the other results were omitted from the sample, so hits are more common in it than they were. Calls follow the shape of the dose curve; as a rule, active = well fitted curve in the direction sought with a large enough effect; inconclusive = small, poorly fitted or top-dose-only effect, or another doubt; inactive = no such curve, though single readings can be large; an effect the other way counts as inactive or inconclusive. Potency is read from the fitted curve at half-maximal effect.
SMILES,G9a inh,12-LOX inh,Sfp PPTase inh,Glioma ERSR ind,VDR inh
C=CCn1c(O)c(N=NC(=S)Nc2ccccc2F)c2ccccc21,11µM*,-24%,-6%,-4%,-21%
CCCCNC1c2ccccc2C(=O)N1Cc1ccccc1 (centres undefined),2%,40µM*,-6%,-4%,9%
Cc1[nH]c2ccccc2c1C(=O)N1CCN(S(=O)(=O)c2ccc(F)cc2)CC1,.,-23%,.,.,.
Cc1cc(C)c(S(=O)(=O)/N=C2\C=CC(=O)C(Cl)=C2)c(C)c1,7.9µM*,.,50µM*,-1%,-25%
COc1cc(CN2CCC(Cc3ccccc3)CC2)cc([N+](=O)[O-])c1O,2.5µM*,?,-17%,-3%,1%
O=C1CN(c2nc(-c3ccccc3)c3cc(Cl)ccc3n2)c2ccccc2N1,50µM*,?,13%,-1%,-2%
COc1ccc(C(=O)Oc2c(Sc3ccccc3)c(C)nn2-c2ccccc2)cc1OC,?,-19%,.,?,-29%
CNc1oc(Cc2ccccc2)nc1S(=O)(=O)c1ccc(Cl)cc1,25µM*,?,-23%,-5%,0%
O=C(Nc1ccc(Cl)cc1)N1Cc2[nH]cnc2C[C@H]1c1nc(-c2ccccc2)no1,.,27%[176 µM],.,.,.
CCC(=O)NC(=S)NNC(=O)COc1ccc(Br)cc1,8.9µM*,0%,-12%,-2%,-15%
O=C1C(Br)C2C3CC4C(CC(Br)C42)C13 (centres undefined),.,-21%,.,.,.
CN1CCC(N2CCN(C3CN(Cc4cn(Cc5cccc(C(F)(F)F)c5)nn4)S(=O)(=O)C3)CC2)CC1 (centres undefined),.,5.6µM*,.,.,.
CC(C)CC(CNC(=O)c1nn(-c2ccccc2)c(=O)c2ccccc12)N1CCOCC1 (centres undefined),.,25%,.,.,.
CCCCn1c(-c2csc(CCC)c2)n[nH]c1=S,8.9µM*,?,?,-4%,-5%
Cc1c(Cl)cccc1NC(=S)NCCc1ccccn1,.,0%,-6%,0%,-15%
COc1cccc(NC(=O)CSc2ncnc3c2oc2ccccc23)c1,13%,10%,71µM*,-4%,0%
CC1CCC2C(=O)N(c3ccc(NC4CCN(Cc5ccccc5)CC4)c([N+](=O)[O-])c3)C(=O)C2C1 (centres undefined),40µM*,-11%,7%,-2%,9%
CCCCCN1CCN(c2nc3c(c(=O)[nH]c(=O)n3C)n2Cc2ccc(Cl)c(Cl)c2)CC1,.,-24%,.,.,.
O=c1[nH]c(N2CCOCC2)nc2nccc(-c3cccnc3)c12,.,-28%,.,.,.
COC(=O)CNc1n[nH]c(=S)[nH]c1=O,?,?,50µM*,-5%,-1%
COc1ccc(NC(=O)Cc2ccccc2F)cc1S(=O)(=O)N1CCCCC1,0.32µM*,-13%,.,-3%,-5%
O=C(N/N=C/c1c(O)ccc2ccccc12)Nc1ccccc1,.,379%,.,0%,-15%
O=C(O)c1cccc(C(=O)O)n1,?,-28%[176 µM],4µM*,.,.
O=C(Nc1ccc[n+](CC(=O)c2cccc3ccccc23)c1)c1ccccc1,40µM*,?,56µM*,-7%,-10%
Cc1ccc2c(=O)cc(C(=O)Nc3ccc4nsnc4c3)oc2c1,.,-6%,.,.,.
SMILES,G9a inh,12-LOX inh,Sfp PPTase inh,Glioma ERSR ind,VDR inh
CN(C)S(=O)(=O)c1cccc(C(=O)N2CCc3ccccc32)c1,-2%[59 µM],13%,9%,-3%,-6%
O=C(NCc1c[nH]c(=O)[nH]c1=O)C1CCN(Cc2ccco2)CC1,.,19%,.,.,.
CC(Sc1nc(Cl)nc2nc[nH]c12)C(=O)N1CCN(c2ccccc2F)CC1 (centres undefined),.,-3%,.,.,.
O=C(CSc1nc(-c2ccccc2)cc(=O)[nH]1)Nc1oncc1-c1ccc(F)cc1,.,-13%,.,.,.
c1ccc2c(c1)CCN(C1CCCCC1)C2,20µM*,?,-3%,-4%,0%
COc1ccc(NC(=O)CCc2c(C)c3ccc(O)c(C)c3oc2=O)c(OC)c1,.,19%,.,.,.
COc1ccc(-c2nnc3ccc(SCC(=O)N4CCN(c5ccccc5)CC4)nn23)cc1,.,32µM*,.,-4%,-7%
CC(=O)Nc1cccc(NC(=O)C(=O)NCC(c2ccco2)N2CCc3ccccc32)c1 (centres undefined),50µM*,-1%,.,-6%,2%
